SW480 rereplic – inducers of DNA re-replication in SW480 colon cancer cells; SW480 DNA re-replication, Hoechst DNA content imaging, 48 h; Potency, µM (highest dose often 46.1 µM), hits mostly activators; 340,000 tested, 1.8% active; AID 624297; also: nearly all actives have a fitted effect of over 55% in size
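Per well, 250 cells were exposed to pinned compound for 48 hr. Nuclear DNA was visualised with Hoechst (40 min, 37 C) and total object intensity recorded by fluorescence scanning.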
KB-3-1 cytotox – KB-3-1 parental cell cytotoxicity. KB-3-1 viability, CellTiter-Glo ATP luminescence, 72 h. Potency, µM (series often up to 46.1 µM), hits mostly cytotoxic. 400,000 tested, 1.4% active; also: nearly all actives have a fitted effect of over 60% in size
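Cytotoxicity in the drug-sensitive parental line KB-3-1 was scored as loss of CellTiter-Glo luminescence following 72 h incubation with compound. Values come from curve fitting of normalized concentration-response data.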
ELG1 repair inh – inhibitors of ELG1-dependent DNA repair in HEK293T cells; Potency, µM (top dose mostly 46.1 µM), actives largely listed as inhibitors; HEK293T ELG1-luciferase reporter, luminescence, 16 h; DNA damage induced by 5-fluorouridine; AID 504467; 330,000 tested, 2.3% active; also: nearly all actives have a fitted effect of over 55% in size
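In this reporter screen, reduction of luminescence relative to DMSO vehicle indicated activity. Compounds and 5-fluorouridine were added together to 2,000 cells per well, incubated for 16 hr at 37 °C, then developed with ONE-Glo.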
MCF10A rerep – DNA re-replication induction in MCF 10a cells; MCF 10A DNA re-replication, Hoechst nuclear intensity, 48 h; Potency, µM (top dose mostly 46.1 µM), most hits filed as activators; 350,000 tested, 2.9% active; AID 624296; also: nearly all actives have a fitted effect of over 50% in size
KB-V1 cytotox – KB-V1 MDR subline cytotoxicity. KB-V1 MDR cells viability, CellTiter-Glo, 72 h. Potency, µM (doses to about 46.1 µM), usual class: cytotoxic. 400,000 tested, 3.4% active. AID 1347076; also: nearly all actives have a fitted effect of over 60% in size
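Cytotoxicity toward P-gp-expressing KB-V1 cells was determined as loss of CellTiter-Glo luminescence after 72 h at 37 degrees C. Compounds were tested in quantitative HTS format across a concentration range, with curves fitted to normalized data.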
A number is an active result; . = inactive; ? = inconclusive; / = no result given; ! = a repeat was not active; [ ] = another dose, or the depositor's remark. The list is not random: actives were taken first. Their share in the collection is about 8.1%. Calls follow the shape of the dose curve; as a rule, active = well fitted curve in the direction sought with a large enough effect; inconclusive = small, poorly fitted or top-dose-only effect, or another doubt; inactive = no such curve, though single readings can be large; an effect the other way counts as inactive or inconclusive.

SMILES | SW480 rereplic | KB-3-1 cytotox | ELG1 repair inh | MCF10A rerep | KB-V1 cytotox
CC(=O)Nc1ccc(S(=O)(=O)N2CC(=O)NC(=O)C2)cc1 | . | . | . | . | .
Cn1ncc([N+](=O)[O-])c1C(=O)N/N=C/c1cccc([N+](=O)[O-])c1 | . | . | . | . | .
Cc1ccc(SCCNC(=S)Nc2ccc(C)c(C)c2)cc1 | ? | ? | . | 15µM | ?
O=C(Cn1ncc(Cl)c(Cl)c1=O)N1CCN(S(=O)(=O)c2ccc3ccccc3c2)CC1 | ? | 16µM | ? | ? | .
COc1ccc(CNc2cc(C)ccc2C)c(OC)c1OC | . | . | . | . | 15µM
C[C@@H](NC(=O)c1[nH]cnc1C(=O)Nc1ccc(Cl)cc1)c1ccccc1 | . | ? | ? | . | ?
COc1ccc(/C=C/C(=O)N(CC(C)C)CC(C)C)cc1Br | ? | . | . | ? | 21µM
Cc1ccc2nc(NC(=O)C3CCN(S(=O)(=O)c4cccs4)CC3)sc2c1 | . | ? | . | . | 4.61µM
O=C(c1ccc(-c2ccccc2)cc1)c1ccccc1C(=O)N1CCOCC1 | . | . | . | . | 21µM
CC(N)C(=O)NC(C(=O)N1CCCC1C(=O)NC(c1ccccc1)c1ccccc1)C(C)C (stereo unspecified) | . | . | . | . | .
COc1ccc2nc(SCc3ccccc3C)nc(C)c2c1 | . | . | ? | . | 15µM
N#Cc1cc(C(=O)c2ccccc2OCC(=O)Nc2ccccc2Cl)cn(C2CCCCC2)c1=O | . | . | ? | . | .
OC(CNC1CCCCC1)COCCOc1ccc(Br)cc1 (stereo unspecified) | ? | . | . | 16µM | 23µM
CC(C)OC(=O)c1cn(-c2ccccc2)nc1-c1ccc2c(c1)OCCO2 | . | . | 23µM | ? | 7.3µM
CC(C)(C)Cc1nc(-c2ccc(Cl)cc2)no1 | . | . | ? | . | .
O=C(NC(=S)N1CCN(c2ccccn2)CC1)c1ccccc1 | ? | . | . | . | ?
Cn1c(=O)c2c(nc(N3CCCC3)n2CC(O)CO)n(C)c1=O (stereo unspecified) | . | . | . | . | .
Cc1ccc(CNC(=O)C2CC(c3cc(C(F)(F)F)cc(C(F)(F)F)c3)=NO2)o1 (stereo unspecified) | ? | . | . | 9.2µM | .
Cc1ccc(Nc2nc(N)c([N+](=O)[O-])c(N3CCC(C)CC3)n2)cc1C | ? | ? | ? | . | 23µM
COc1ccc(CNCCC(c2ccc3c(c2)OCO3)c2ccccc2OC)cc1 (stereo unspecified) | / | . | / | / | ?
COC(=O)NCC(c1ccco1)N1CCN(c2ccccc2)CC1 (stereo unspecified) | . | . | . | . | .
Cn1cc(/C=N/n2cnc3scc(-c4ccccc4)c3c2=O)c2ccccc21 | 15µM | 5.2µM | ? | ? | 2.1µM
Cc1cc(Nc2ccc(C(C)C)cc2)n2ncnc2n1 | . | 15µM | ? | . | 7.3µM
Brc1ccc(-c2csc(N3CCC(c4ccccc4)C3)n2)cc1 (stereo unspecified) | . | . | ? | ? | .
OCCN(CCO)c1nc(-c2ccccc2)nc2c1oc1ccccc12 | . | . | 23µM | . | .
SMILES | SW480 rereplic | KB-3-1 cytotox | ELG1 repair inh | MCF10A rerep | KB-V1 cytotox
Cc1cccc(OCC(O)Cn2c(=N)n(Cc3ccccc3)c3ccccc32)c1 (stereo unspecified) | ? | . | ? | . | ?
O=C(Nc1ccc(Cl)cn1)c1cccc(S(=O)(=O)N2CCCC2)c1 | . | . | . | . | 16.4µM
CN(C)S(=O)(=O)c1ccc(N2C(=O)CC2(/C=C/c2ccccc2)C(=O)NC2CCCC2)cc1 (stereo unspecified) | . | . | . | . | 5.2µM
CCn1cc(C(=O)NC(C)CCc2ccccc2)c(=O)c2cc(S(=O)(=O)N(C)C)ccc21 (stereo unspecified) | . | . | 20.6µM | . | .
O=C(CSc1nc(=O)n2ccccc2n1)N1CCC(Cc2ccccc2)CC1 | . | . | ? | . | ?
CCOC(=O)C(CCSC)NC(=O)CN (stereo unspecified) | . | . | . | . | .
O=C1Nc2ccccc2-n2nnnc2C1N1CCN(c2ccc(F)cc2)CC1 (stereo unspecified) | / | . | / | / | .
Cc1ccc(NC(=O)c2cc(-c3cc(C)c(C)cc3O)n[nH]2)cc1C | . | . | . | . | .
CC(Oc1ccccc1F)C(=O)Nc1ccc2ccccc2c1 (stereo unspecified) | . | 12µM | ? | ? | ?
COc1ccc(N2CCN(C(CNC(=O)C(=O)NCCC3=CCCCC3)c3ccco3)CC2)cc1 (stereo unspecified) | . | . | . | . | 2.6µM
Cc1cccc(N2CCN(C(=O)CCn3c(=O)[nH]c4ccccc4c3=O)CC2)c1C | . | . | 9.2µM | . | .
COc1ccc(CNC(=O)C2CCCN(C(=O)c3cnn(-c4ccc(F)cc4)c3-n3cccc3)C2)cc1 (stereo unspecified) | / | ? | / | / | 13µM
O=C(O)c1ccc(CSc2nnc(-c3ccco3)n2-c2ccccc2)cc1 | . | . | . | . | .
CCOC(=O)Nc1cccc(OCC(=O)Nc2ccc(OC)cc2OC)c1 | . | . | ? | . | .
Clc1ccc2nc(CSc3nnc(-c4c[nH]c5ccccc45)o3)cn2c1 | . | . | / | . | .
O=C(NCc1nc2ccccc2[nH]1)C1=C[C@@H](c2ccccc2)C[C@@H](OCc2ccc(CO)cc2)O1 | . | . | . | . | .
COc1ccccc1C(=O)Nc1ccc(S(=O)(=O)N2CCCCC2c2cccnc2)cc1 (stereo unspecified) | . | . | 23µM | . | .
COc1ccc(C)cc1NS(=O)(=O)c1ccc(-c2cnc(C3CC3)o2)cc1 | 0.13µM | 0.21µM | . | ? | ?
C=CC[n+]1c(-c2ccc(OC)cc2)csc1NNC(=O)Nc1ccccc1 | . | . | . | . | 23µM
CCS(=O)(=O)c1ccc(O)c(NC(=O)COc2ccc(Br)cc2)c1 | ? | . | . | . | .
Cc1cc(C)cc(NC(=S)NCCSc2ccc(Cl)cc2)c1 | . | . | . | 21µM | .
Cc1cc(OCc2nc(N)nc(N)c2-c2ccc(Cl)c(Cl)c2)ccc1[N+](=O)[O-] | ? | 2.1µM | / | ? | 1µM
COC(=O)C1CC(O)C(O)C(O)C1 (stereo unspecified) | . | . | / | . | .
COC(=O)c1ccc(COc2ccc(/C=N/NC(N)=S)cc2)o1 | . | . | 15µM | ? | ?
CCOCCCn1c(=N)c(C(N)=S)cc2c(=O)n3cccc(C)c3nc21 | ? | ? | ? | ? | 16.4µM
SMILES | SW480 rereplic | KB-3-1 cytotox | ELG1 repair inh | MCF10A rerep | KB-V1 cytotox
COC(=O)[C@H](CC(C)C)N(Cc1ccccc1)S(=O)(=O)N(Cc1ccc(OC)cc1)[C@@H](CC(C)C)C(=O)OC | . | ? | . | . | 18µM!
CCc1c(C)nc2ncnn2c1N1CCCC(C(=O)NCCc2ccc(OC)cc2)C1 (stereo unspecified) | . | ? | ? | . | 14.6µM
O=C(COC(=O)CCCOc1ccc(Cl)cc1Cl)NCc1ccccc1 | . | . | . | . | .
CC(C)CC1NC(=O)C(CCCN)NC(=O)C(C(C)C)NC(=O)C2CCCN2C(=O)C(Cc2ccccc2)NC(=O)C(CC(C)C)NC(=O)C(CCCN)NC(=O)C(C(C)C)NC(=O)C2CCCN2C(=O)C(Cc2ccccc2)NC1=O (stereo unspecified) | . | / | / | ? | /
Cc1ccc(-c2nc(CCN3C(=O)c4ccccc4C3=O)cs2)cc1 | . | . | . | ? | 13µM
N#C/C(=C\c1cn(CC(=O)O)c2ccccc12)C(=O)NCc1ccccc1 | . | . | ? | . | ?
COc1ccc(C(=O)Nc2cccc(/C=C/c3nc4ccccc4c(=O)[nH]3)c2)cc1 | ? | ? | ? | 6.5µM | .

Screening data: PubChem, National Center for Advancing Translational Sciences (NCATS)
